Screening results deposited in PubChem BioAssay by National Center for Advancing Translational Sciences (NCATS).
D2 PAM-1: HTS Assay for Positive Allosteric Modulators of the Human D2 Dopamine Receptor: Primary Screen for Potentiators; AID 485347, 2010; D(2) dopamine receptor (Homo sapiens), P14416; HEK293 T-REx D2, calcium flux, EC20 dopamine potentiation; potentiation, % at 10 µM; 0.34% of 340,000 active;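 active = potentiation over 3 SD above the plate norm, cut at about 30% in these data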
Target sequence (P14416 whole entry, looked up): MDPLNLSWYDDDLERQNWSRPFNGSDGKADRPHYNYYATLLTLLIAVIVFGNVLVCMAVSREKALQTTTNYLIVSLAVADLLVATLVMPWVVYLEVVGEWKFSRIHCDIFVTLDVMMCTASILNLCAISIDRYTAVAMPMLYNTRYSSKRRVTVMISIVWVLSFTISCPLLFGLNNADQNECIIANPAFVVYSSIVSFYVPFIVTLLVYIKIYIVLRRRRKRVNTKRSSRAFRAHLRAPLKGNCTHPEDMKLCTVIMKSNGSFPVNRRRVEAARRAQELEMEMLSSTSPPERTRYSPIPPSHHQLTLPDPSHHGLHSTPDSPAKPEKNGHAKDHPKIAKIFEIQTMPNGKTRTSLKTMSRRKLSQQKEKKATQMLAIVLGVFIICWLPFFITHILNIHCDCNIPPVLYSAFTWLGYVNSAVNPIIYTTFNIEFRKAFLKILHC
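Tetracycline-induced HEK293 T-REx cells force-coupled to calcium signalling expressed D2; compounds were pin-added after a 10 s baseline, read kinetically 180 s, then an EC20 dopamine challenge followed with a further 180 s calcium read.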
D2 antagonist: HTS Assay for Allosteric Antagonists of the Human D2 Dopamine Receptor: Primary Screen for Antagonists; D(2) dopamine receptor (Homo sapiens), P14416; HEK293 TREx D2 cells, calcium flux, dopamine EC80; inhibition, % at 10 µM; 2% of 340,000 active; in the data active = inhibition above about 30%; inactive = below that, where a call was filed
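Calcium flux kinetic readout in an inducible HEK293 TREx D2 line plated overnight at 30 C. After 180 s compound exposure, an EC80 dopamine challenge follows with another 180 s kinetic read to detect antagonism.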
D2 ag-1: HTS Assay for Allosteric Agonists of the Human D2 Dopamine Receptor: Primary Screen for Agonists | D(2) dopamine receptor (Homo sapiens), P14416 | HEK293 T-REx D2 cells, calcium flux agonist mode | activation, % at 2 µM | 0.53% of 340,000 active | AID 485358, 2010;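 active = activation over 3 SD above normal in the single-dose calcium agonist read, cut at about 30% in these data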
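Agonism scored from kinetic calcium signal (1 read/sec, 180 s) following compound pin transfer, after a 10 s baseline. Cells: HEK293 Trex line expressing inducible D2 receptor coupled to calcium, dye-loaded after overnight culture at 30 C.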
D2 ag-2: Beta-Arrestin HTS for Positive Allosteric Modulators of the Human D2 Dopamine Receptor: Agonists. 0.084% of 360,000 active. activation, % (concentration not given with the values). D(2) dopamine receptor (Homo sapiens), P14416. AID 624465, 2012. DiscoveRx PathHunter D2 beta-arrestin, luminescence, 90 min; 100% = 57 uM dopamine signal; in the data active = activation above about 40%
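DiscoveRx PathHunter D2 beta-arrestin cells (2,100/well) attached overnight, then compound-stimulated 90 min at 37 C in HBSS/10 mM HEPES/0.1% Tween-20 buffer; beta-galactosidase complementation read by luminescence after 1 h at ambient temperature. Dopamine 57 uM final (EC100) as control.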
D2 PAM-2: Beta-Arrestin HTS for Positive Allosteric Modulators of the Human D2 Dopamine Receptor: Potentiators; DiscoveRx D2 beta-arrestin cells, luminescence, 90 min; 100% = 57 uM dopamine signal; potentiation, % (test concentration not listed); 0.23% of 360,000 active; AID 624464, 2012; in the data active = potentiation above about 50%
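PathHunter D2 cells, attached overnight at 37 deg C, received compound in DMSO plus dopamine at EC20 (50 nM final) for 90 min at 37 deg C. Beta-arrestin recruitment was read as luminescence after 1 h with detection reagent at ambient temperature.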
Large screens that a line does not name were inactive. In the library only some 2.4% were active in any assay of this set; here they are far more common.

CCOc1cc2sc(N3CCC(C(=O)Nc4ccc(C)cc4)CC3)nc2cc1Br	none (no result: D2 antagonist, D2 ag-2, D2 PAM-2)
Cc1c(/C=C(\C#N)C(=O)NCc2ccccc2)cc(C#N)n1C	D2 antagonist 36.5
Cc1nn(C(C)C(=O)NC2CCC(C)CC2)c(=O)c2c1sc1ccccc12 (stereo not given)	none (no result: D2 antagonist, D2 ag-2, D2 PAM-2)
O=C(NCC(c1cccnc1)N1CCc2ccccc2C1)C(=O)Nc1ccc(Cl)cc1 (stereo not given)	none (no result: D2 antagonist, D2 ag-2, D2 PAM-2)
O=C(COC(=O)C1CC1)Nc1nc(-c2ccc(F)c(F)c2)cs1	none
O=C(CN1CCCN(Cc2ccc(F)cc2)S1(=O)=O)NCc1ccccc1Cl	none (no result: D2 antagonist, D2 ag-2, D2 PAM-2)
COc1ccc(Cl)cc1NC(=O)CN(C)C(=O)Cc1ccc2c(c1)CCC2	none
O=C(COc1ccc(Br)cc1)Nc1ccc2c(c1)C(=O)NC2=O	D2 antagonist 33
COc1ccc(OC)c(CNC(=O)c2cc(S(=O)(=O)N3CCC(C)CC3)cn2C)c1	none (no result: D2 antagonist, D2 ag-2, D2 PAM-2)
O=C1C(=O)c2c(C(=O)c3ccccc3)coc2-c2ccccc21	D2 ag-2 inconclusive, D2 PAM-2 71
CCOc1ccccc1C(=O)Nc1c(NC)c2ccccc2oc1=O	none (no result: D2 antagonist, D2 ag-2, D2 PAM-2)
CCCC(c1nnnn1CS(=O)(=O)c1ccc(C)cc1)N1CCN(c2ccc(F)cc2)CC1 (stereo not given)	D2 antagonist 59 (no result: D2 PAM-1)
COC(=O)c1cc(NC(=O)CN2CCOCC2)cc(C(=O)OC)c1	none
O=C(NC1CCCCC1)c1ccc(-c2ccccc2[N+](=O)[O-])o1	D2 antagonist 59
C=CCc1ccc(OCCCNC2CCCC2)c(OC)c1	none (no result: D2 PAM-1, D2 antagonist, D2 ag-1)
N/C(Cc1cccc2ccccc12)=N\OC(=O)c1ccccc1F	D2 ag-2 inconclusive, D2 PAM-2 60.9
O=C(CSc1ncnc2nc[nH]c12)c1ccc(Cl)cc1	none
C=CCNCCOc1ccc(C)cc1[N+](=O)[O-]	D2 antagonist 46
Cc1nn(C(=O)c2ccc(Cl)cc2)c(C)c1S(=O)(=O)N1CCOCC1	none (no result: D2 antagonist, D2 ag-2, D2 PAM-2)
CCn1c(C)c(C)c2cc(C(=O)NCC(C)c3ccccc3)ccc21 (stereo not given)	none (no result: D2 antagonist, D2 ag-2, D2 PAM-2)
CC(C(=O)NCC1CCCCC1)N1CCc2ccccc2C1 (stereo not given)	D2 antagonist 54
CC(Sc1nc2ccccc2c(=O)n1CCc1ccc(S(N)(=O)=O)cc1)C(=O)NC(N)=O (stereo not given)	D2 PAM-1 39.7
COc1ccc(CCC(C)NCc2ccccc2OC)cc1 (stereo not given)	none
CC1(C)CC(=O)C/C(=N/Nc2nc3ccccc3s2)C1	D2 antagonist 36
O=[N+]([O-])c1ccc(-n2nnnc2-c2ccccc2)c([N+](=O)[O-])c1	D2 ag-2 inconclusive, D2 PAM-2 85.8
Cc1nn(-c2ccccn2)c2c1C(=O)C(Br)CC2 (stereo not given)	D2 ag-2 inconclusive, D2 PAM-2 53.6
N/C(Cc1ccc([N+](=O)[O-])cc1)=N\OC(=O)c1cccc(Br)c1	D2 ag-2 63
CCOc1cccc(CNc2ccc(O)cc2)c1OCc1ccc(Cl)cc1	D2 ag-2 inconclusive, D2 PAM-2 91
COc1ccc2c(Cl)cc(NC(=O)Nc3c(C)cccc3C)nc2c1	none (no result: D2 PAM-1, D2 antagonist, D2 ag-1)
CCOC(=O)C1CCN(C(=S)NC2CCCC2)CC1	D2 antagonist 34
Cc1ccc(NC(=O)CCCn2nc(C)c3c(C)n(-c4ccccc4)nc3c2=O)c(Cl)c1	none
CN(C(=O)COC(=O)c1ccc(Br)c(S(=O)(=O)N2CCOCC2)c1)C1CCCCC1	none (no result: D2 PAM-1, D2 antagonist, D2 ag-1)
Cc1cccc(OCCCC(=O)NNC(=O)c2cccc(N(C)C)c2)c1	none (no result: D2 PAM-1, D2 antagonist, D2 ag-1)
COc1ccccc1NC(=O)c1nnn(CC(=O)Nc2cccc(SC)c2)c1N	D2 PAM-1 35
CCC(=O)c1ccc(OCC(=O)NCCC2=CCCCC2)c(OC)c1	none
Cc1cccn2c(=O)c(C(=O)NCc3cccc(F)c3)cnc12	none (no result: D2 antagonist, D2 ag-2, D2 PAM-2)
COc1cccc2cc(C(C)OC(=O)Nc3ccc(C)cc3)oc12 (stereo not given)	D2 antagonist 32
O=C(NC1CCCCC1)c1cccc2c1C(=O)c1ccc(N3CCCC3)cc1S2(=O)=O	none (no result: D2 PAM-1, D2 antagonist, D2 ag-1)
